In PubChem BioAssay (NCI):
This is part of a sample that, as a whole, favours compounds with a hit. Of some 79,000 tested, about 15% had one in any assay. Calls of active or inactive are those of the source. No stated cut-off is given here; in the data, active means growth inhibition above about 70%; inactive means the rest.

What was measured:
[1] = NCI Yeast Anticancer Drug Screen. Data for the rad50 strain (AID 155);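 further: 0% = growth of vehicle-only cultures of the same strain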; details: S. cerevisiae rad50 strain growth inhibition, hits give high values
How it was run: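 Compounds were tested on a yeast strain with an engineered DNA damage repair alteration; the reported value is growth inhibition normalised to vehicle treatment.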

[2] = NCI Yeast Anticancer Drug Screen. Data for the mec2-1 strain (AID 157); details: S. cerevisiae mec2-1 strain, hits give high values
How it was run: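 Test agents were screened against the mec2-1 yeast strain, with defined DNA repair or cell cycle alteration. Growth was scored as inhibition against vehicle-only controls.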

[3] = NCI Yeast Anticancer Drug Screen. Data for the sgs1 mgt1 strain (AID 161);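 further: 0% = growth of cultures given vehicle only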; details: S. cerevisiae sgs1 mgt1 strain, hits give high values
How it was run: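 Read-out: growth inhibition vs vehicle controls. Cells: mutant yeast strain deficient in DNA damage repair.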

[4] = NCI Yeast Anticancer Drug Screen. Data for the cln2 rad14 strain (AID 165);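 further: 0% = growth equal to vehicle treated cultures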; details: S. cerevisiae cln2 rad14 strain, hits give high values
How it was run: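 Growth of compound-exposed yeast (cln2 rad14 genotype) measured and expressed as inhibition relative to vehicle.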

[5] = NCI Yeast Anticancer Drug Screen. Data for the bub3 strain (AID 167); details: S. cerevisiae bub3 mutant strain, hits give high values
How it was run: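 Growth of a checkpoint-deficient yeast mutant is measured after compound exposure. Values represent inhibition relative to vehicle.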

[6] = NCI Yeast Anticancer Drug Screen. Data for the mlh1 rad18 strain (AID 175); details: S. cerevisiae mlh1 rad18 strain growth inhibition, hits give high values
How it was run: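 In this whole-cell yeast screen, a strain with altered DNA damage repair is challenged with compound, and its growth is measured against matched vehicle-treated controls.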

[7] = at 5.0 µM (retest, dose inferred, filed as 0.5)
[8] = at 50.0 µM (retest, dose inferred, filed as 5.0)

Measured: growth inhibition

Brc1ccc(-c2c3ccccc3cc3c2ccc2ccccc23)cc1
inactive: [1]; [7] 1% | [1]; [8] -14% | [1]; at 50.0 µM 42.9% | [2]; [7] 1% | [2]; [8] -10% | [2]; at 50.0 µM 30.2% | [3]; [7] 2% | [3]; [8] 1% | [3]; at 50.0 µM 47.8% | [4]; [7] -2% | [4]; [8] -24% | [5]; [7] -5% | [5]; [8] 26% | [5]; at 50.0 µM 38.1% | [6]; [7] -4% | [6]; [8] -9% | [6]; at 50.0 µM 47.1%
active: [4]; at 50.0 µM 74.5%

COc1cccc(C2c3cc4c(cc3OC(NNc3ccccc3)C2C)OCO4)c1O (configuration not stated)
active: [1]; [8] 88% | [1]; at 50.0 µM 94% | [2]; [8] 79% | [2]; at 50.0 µM 95.3% | [3]; [8] 93% | [3]; at 50.0 µM 95.8% | [4]; [8] 88% | [4]; at 50.0 µM 94.2% | [5]; [8] 97% | [5]; at 50.0 µM 96.8% | [6]; [8] 91% | [6]; at 50.0 µM 95.7%
inactive: [1]; [7] -8% | [2]; [7] -5% | [3]; [7] 1% | [4]; [7] 19% | [5]; [7] -8% | [6]; [7] 27%

C=CC(=O)Nc1ccccc1CC(c1c[nH]c2ccccc12)c1c[nH]c2ccccc12
active: [1]; at 50.0 µM 85% | [2]; at 50.0 µM 73.7% | [3]; at 50.0 µM 81.5% | [4]; at 50.0 µM 84.3% | [5]; at 50.0 µM 74.5% | [6]; at 50.0 µM 76.9%
inactive: [1]; [7] 34% | [1]; [8] 34% | [2]; [7] 26% | [2]; [8] 26% | [3]; [7] 34% | [3]; [8] 34% | [4]; [7] 12% | [4]; [8] 12% | [5]; [7] 21% | [5]; [8] 21% | [6]; [7] 27% | [6]; [8] 27%

O=C1c2cccc3cc4ccccc4c(c23)C(=O)N1CCCNCCNCCCN1C(=O)c2cccc3cc4ccccc4c(c23)C1=O
active: [1]; [7] 94% | [1]; [8] 98% | [1]; at 50.0 µM 90.1% | [2]; [7] 96% | [2]; [8] 98% | [2]; at 50.0 µM 85.2% | [3]; [7] 96% | [3]; [8] 98% | [3]; at 50.0 µM 86.5% | [4]; [7] 83% | [4]; [8] 98% | [4]; at 50.0 µM 88% | [5]; [7] 98% | [5]; [8] 98% | [5]; at 50.0 µM 87.8% | [6]; [7] 94% | [6]; [8] 97% | [6]; at 50.0 µM 91%

CCOc1ccccc1NC1=C(Cl)C(=O)c2ccccc2C1=O
active: [1]; [7] 99% | [1]; [8] 97% | [2]; [7] 99% | [2]; [8] 98% | [2]; at 50.0 µM 97.9% | [3]; [7] 100% | [3]; [8] 98% | [3]; at 50.0 µM 98% | [4]; [7] 99% | [4]; [8] 98% | [4]; at 50.0 µM 97% | [5]; [7] 99% | [5]; [8] 97% | [5]; at 50.0 µM 97.8% | [6]; [7] 99% | [6]; [8] 97% | [6]; at 50.0 µM 96.1%
inactive: [1]; at 50.0 µM 23.9%

CO/N=C/c1cc(NC(=S)c2ccoc2C)ccc1Cl
inactive: [1]; [7] 4% | [1]; [8] 0% | [2]; [7] -16% | [2]; [8] -17% | [3]; [7] 20% | [3]; [8] 6% | [4]; [7] -26% | [4]; [8] 10% | [5]; [7] 9% | [5]; [8] 34% | [6]; [7] -23% | [6]; [8] -14%
active: [1]; at 50.0 µM 93.2% | [2]; at 50.0 µM 94.2% | [3]; at 50.0 µM 93.7% | [4]; at 50.0 µM 92.2% | [5]; at 50.0 µM 92.2% | [6]; at 50.0 µM 91.2%

Cc1cnc(Sc2ncccc2[N+](=O)[O-])[nH]c1=O
inactive: [1]; [7] 2% | [1]; [8] 7% | [1]; at 50.0 µM -7% | [2]; [7] -3% | [2]; [8] 21% | [2]; at 50.0 µM 43.1% | [3]; [7] 5% | [3]; [8] 14% | [3]; at 50.0 µM 29.1% | [4]; [7] -3% | [4]; [8] 2% | [4]; at 50.0 µM 26.1% | [5]; [7] 6% | [5]; [8] 9% | [5]; at 50.0 µM -2.7% | [6]; [7] 0% | [6]; [8] 24% | [6]; at 50.0 µM 27.9%

CCCCc1ccc2nccc(N/N=C/c3ccc(OC)c4ccccc34)c2c1
inactive: [1]; [7] 1% | [2]; [7] -27% | [2]; at 50.0 µM 69.3% | [3]; [7] 2% | [4]; [7] -2% | [4]; at 50.0 µM 62.4% | [5]; [7] -4% | [6]; [7] 1%
active: [1]; [8] 91% | [1]; at 50.0 µM 80% | [2]; [8] 89% | [3]; [8] 94% | [3]; at 50.0 µM 76.7% | [4]; [8] 73% | [5]; [8] 90% | [5]; at 50.0 µM 79% | [6]; [8] 88% | [6]; at 50.0 µM 90.1%

COc1cc2c(cc1OC)NCC1COc3c(ccc(OC)c3OC)C1=N2 (configuration not stated)
inactive: [1]; [7] 12% | [1]; [8] 14% | [1]; at 50.0 µM -44.9% | [2]; [7] 14% | [2]; [8] 8% | [2]; at 50.0 µM -6.65% | [3]; [7] 15% | [3]; [8] 17% | [3]; at 50.0 µM -18.4% | [4]; [7] 19% | [4]; [8] 17% | [4]; at 50.0 µM 11.1% | [5]; [7] 17% | [5]; [8] 22% | [5]; at 50.0 µM 16% | [6]; [7] 12% | [6]; [8] 24% | [6]; at 50.0 µM -37.8%
